Among the data in paper PMC9574860, “Chemical Toolkit for PARK7: Potent, Selective, and High-Throughput” (Journal of Medicinal Chemistry, 2022) are Inhibition % values, retold here.

Screen size: about 7,900 compounds; about 400 (5.1%) showed an effect of 50% or more. This excerpt belongs to a sample that is enriched for strong results.

Sequence of Parkinson's disease protein 7 (PARK7/DJ1) (Q99497 whole entry, looked up, the tested form may be a part): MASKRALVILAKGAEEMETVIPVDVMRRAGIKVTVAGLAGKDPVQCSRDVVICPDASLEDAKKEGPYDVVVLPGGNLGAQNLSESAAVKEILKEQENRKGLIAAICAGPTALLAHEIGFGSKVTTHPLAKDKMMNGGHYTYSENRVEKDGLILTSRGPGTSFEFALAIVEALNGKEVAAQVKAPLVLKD

The assay has as its target Parkinson's disease protein 7 (PARK7/DJ1) (human, UniProt Q99497). Kind of assay: primary screen, percent inhibition; read as competition with a fluorescent probe by fluorescence polarization; higher = more effect of the substance. To be noted: 100 µM. The method, boiled down:
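Covalent fragments at 100 μM final were incubated 2 h with 0.2 μM PARK7, then 20 nM probe JYQ-107 added for a further 2 h. Fluorescence polarization read at 480/520 nm; relative FP loss versus reference controls gave remaining enzyme activity.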
Consider `CCOC(=O)C1CCN(C(=O)CCl)CC1`, for which the Inhibition % is 19.7%.

With `C=CC(=O)N1CC(C)(C)O[C@@]2(C[C@@H]3CC[C@H]2C3)C1`, the Inhibition % stood at 10.3%.

Take `Cc1cc(C#N)cc(C(=O)O)n1`: the Inhibition % stood at 4.24%.

Turning to `O=C(CCl)Nc1ccc(Cl)cc1F`, the Inhibition % is on record as 49.7%.

On to `O=C1CN(C(=O)CCl)CCN1`, for which the Inhibition % was 62.6%.

Take `Cn1cc(C=C(C#N)C(=O)NCCc2ccccc2)cn1`: the Inhibition % is recorded as 9.69%.

Regarding `CC(=O)NCCc1ccc(C(=O)CCl)s1`, the Inhibition % was 90.4%.

As for `Cc1ccc(Oc2ccc(Cl)cc2NC(=O)CCl)cc1`, the Inhibition % worked out at 2.17%.

In the case of `CC(=O)SCCc1csc(-c2ccccn2)n1`, the Inhibition % was determined as 9.81%.

With `O=C(CCCl)N1CCN(c2ncccn2)CC1`, the Inhibition % is 3.8%.

In the case of `O=C(CCl)NC(=O)Nc1ccc(Br)cc1`, the Inhibition % is given as 23.3%.

Take `N#CC(=Cc1cccc(Cl)c1Cl)C(N)=O`: the Inhibition % was 8.01%.

For `Cc1nn(C)c(NS(=O)(=O)C=Cc2ccccc2)c1C`, the Inhibition % is reported as 11.2%.

As for `Cc1cc(C=C(C#N)C(=O)O)c(C)n1CC(C)C`, the Inhibition % is 8.48%.

Consider `CS(=O)(=O)Nc1ccc(C(=O)CCl)cc1`, for which the Inhibition % is 75.1%.

As to `O=C1NC(=O)C(CS(=O)(=O)F)N1` (stereo not shown), the Inhibition % amounted to 69.7%.

For `Cc1nc2ccccc2nc1SC1CCOC1=O` (stereo not shown), the Inhibition % was determined as 70.3%.

Turning to `O=C(CCl)Nc1ccc(Oc2ccccc2)cc1`, the Inhibition % is listed as 84.2%.

Turning to `CC1(C)OB(c2cccc(OCCCN3CCCC3)c2)OC1(C)C`, the Inhibition % is 1.19%.

Take `Cc1cccc(N2CCN(C(=O)n3ccnc3)CC2)c1C`: the Inhibition % was 6.87%.

Consider `OB(O)C1=CCN(Cc2cc3n(n2)CCC3)CC1`, for which the Inhibition % amounted to 33.1%.

Regarding `O=C1OCCC1N1CCN(C(=O)c2cccc(F)c2)CC1` (stereo not shown), the Inhibition % came out at 8.98%.

With `CCN(Cc1ccc(C#N)cc1F)C(=O)CCl`, the Inhibition % is 16.8%.

As to `FC(F)(F)c1cccc(C2CO2)c1` (stereo not shown), the Inhibition % was found to be 2.09%.

`C=CC(=O)NCC1CC(C)OC(C)C1` (stereo not shown): the Inhibition % worked out at 11.1%.

As for `C=CC(=O)NCc1cc(C)on1`, the Inhibition % is listed as 8.31%.

`Cc1ccc(S(=O)(=O)F)nn1`: the Inhibition % is reported as 65.4%.

As for `O=C(O)c1ccc(CCCl)cc1`, the Inhibition % came to 8.12%.

Take `O=C(CCl)c1ccc(O)c(O)c1`: the Inhibition % amounted to 75.1%.

On to `CNC(=O)Nc1ccc(S(=O)(=O)F)cc1`, for which the Inhibition % is recorded as 22.2%.

`O=C(CCl)c1ccc(O)cc1`: the Inhibition % worked out at 86.7%.

With `O=C(O)CC1(CS)CC1`, the Inhibition % came out at 80.8%.

Turning to `O=C(O)c1ccoc1CS`, the Inhibition % came to 64.1%.

Regarding `Cc1ccc(CN2CCCN(C(=O)CCl)CC2)cc1.Cl`, the Inhibition % is recorded as 13%.

As to `CN(C)C(=O)c1ccc(B2OC(C)(C)C(C)(C)O2)c(Cl)c1`, the Inhibition % is listed as 2.75%.

`COc1cccc(NC(=O)CCl)c1`: the Inhibition % is given as 19.1%.

On to `O=C(CCl)C1CCCCO1` (stereo not shown), for which the Inhibition % is 94.5%.

For the compound `CC1=NOC(=O)C1CCC(=O)O` (stereo not shown), the Inhibition % is given as 8.64%.

For `N#Cc1ccc2[nH]ccc2n1`, the Inhibition % is listed as 18.7%.

As for `C=CC(=O)NC(C)c1c(C)nn(CC(F)(F)F)c1C` (stereo not shown), the Inhibition % is given as 4.48%.

With `C=CC(=O)NC1CC(OC)C1(C)C` (stereo not shown), the Inhibition % is recorded as -3.29%.

As to `Cc1ccc(F)c(OS(=O)(=O)c2cn[nH]c2C)c1`, the Inhibition % came out at 11.7%.

Turning to `CCc1nccn1S(=O)(=O)c1cc(Cl)c(C)cc1OC`, the Inhibition % is 4.53%.

For the compound `O=C(NCCc1ccc(F)cc1)n1ccnc1`, the Inhibition % came to 12.7%.

Take `O=C(CCl)Nc1cccc2cccc(C(=O)O)c12`: the Inhibition % is listed as 11.2%.

For the compound `O=S(=O)(F)c1ccc(S(=O)(=O)Nc2ncccc2Cl)cc1`, the Inhibition % is on record as 32.9%.

With `C=CC(=O)N1CCC2(CCOCC2)CC1`, the Inhibition % is given as 5.66%.

`C=CC(=O)N1CCCC1c1cccc2c1OCCO2` (stereo not shown): the Inhibition % stood at 4.1%.

With `CN(Cc1ccco1)C(=O)CCl`, the Inhibition % is reported as 53%.

In the case of `Cn1nccc1C12CCOCC1O2` (stereo not shown), the Inhibition % was found to be 9.22%.

On to `CC(C)(C)c1ccc(NC(=O)CCl)cc1`, for which the Inhibition % was determined as 100%.

For `O=C1OCCC1N1CCOC(c2ccc(Cl)cc2)C1` (stereo not shown), the Inhibition % was determined as 7.62%.

With `CC(=O)Nc1cccc2c1CCN(C1CC(C)OC1=O)C2` (stereo not shown), the Inhibition % turned out to be 1.86%.

As for `O=C(CCl)c1ccns1`, the Inhibition % stood at 95.1%.

Consider `N#Cc1ccc(NS(=O)(=O)C=Cc2ccccc2)cc1`, for which the Inhibition % is listed as 10.5%.

Consider `Cc1ccc(C=CS(=O)(=O)NCCC(=O)O)cc1`, for which the Inhibition % is 5.97%.

Take `O=C(CCl)Nc1ccc(Cl)c(C(F)(F)F)c1`: the Inhibition % is 26.2%.

As to `Cc1ccc(NC(=O)CCl)cc1S(N)(=O)=O`, the Inhibition % was found to be 17.6%.

Regarding `CCN(C(=O)CCl)c1ccccc1`, the Inhibition % is listed as 44.6%.

On to `C=CC(=O)N1CCCN(Cc2nccn2C)CC1`, for which the Inhibition % worked out at 10.6%.

`Cc1nc(C2CC2)nc(S)c1C#N`: the Inhibition % stood at 2.7%.

Regarding `CN(C)CCCn1c(S)nc2ccccc2c1=O`, the Inhibition % came to 5.79%.

As to `Fc1ccc(C2CO2)nc1` (stereo not shown), the Inhibition % was 4.53%.

Consider `CCN(CC)S(=O)(=O)c1cc(NC(=O)CCl)ccc1C`, for which the Inhibition % came to 7.16%.
